This is a sample that favours compounds with a hit; in the whole collection about 18% have one here.
DT40 TDP1 CPT = DT40-hTDP1 cell growth loss with CPT; chicken DT40 Tdp1-/-;hTDP1 cells + 20 nM CPT, ATP luminescence, 48 h; 420,000 compounds, 12% hits; Potency, µM (series often up to 46.2 µM), most hits filed as inhibitors; further: nearly all actives have a fitted effect of over 55% in size
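Cell growth measured by CellTiter-Glo luminescence after a minimum 48 h, 37 C compound exposure with 20 nM CPT in Tdp1-knockout DT40 cells stably expressing hTDP1, seeded 400/well; qHTS titration format.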
RORg inh = ROR gamma (mouse) transcription inhibition. P51450. Drosophila S2 Gal4-RORgamma UAS-luciferase reporter, 20 h. Potency, µM (titrated, usually from 53.6 µM), usual class: inhibitors. 310,000 compounds, 5.4% hits. AID 2551; further: nearly all actives have a fitted effect of over 60% in size
Target sequence (P51450 whole entry, looked up, the tested form may be a part): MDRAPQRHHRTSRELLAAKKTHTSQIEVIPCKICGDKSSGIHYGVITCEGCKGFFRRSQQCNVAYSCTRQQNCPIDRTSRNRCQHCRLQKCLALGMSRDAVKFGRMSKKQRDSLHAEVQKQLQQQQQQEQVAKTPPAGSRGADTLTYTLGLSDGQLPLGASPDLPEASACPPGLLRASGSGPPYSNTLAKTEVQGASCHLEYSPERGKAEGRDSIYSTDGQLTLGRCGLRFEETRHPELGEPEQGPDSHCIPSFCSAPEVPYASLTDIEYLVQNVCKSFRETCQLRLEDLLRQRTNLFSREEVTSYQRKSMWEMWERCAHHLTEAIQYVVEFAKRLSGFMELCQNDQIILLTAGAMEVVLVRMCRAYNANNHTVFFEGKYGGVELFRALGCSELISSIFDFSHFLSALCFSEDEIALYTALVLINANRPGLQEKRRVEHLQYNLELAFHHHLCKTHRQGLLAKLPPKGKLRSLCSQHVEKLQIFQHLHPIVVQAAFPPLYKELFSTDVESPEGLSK
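A Gal4/UAS one-hybrid system in insect cells: metallothionein-promoter Gal4–ROR gamma fusion plus Photinus luciferase reporter. Copper sulfate 700 uM final, 20 hr ambient incubation, luminescent detection after 10 min with reagent.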
LDHA block = blocks human lactate dehydrogenase A; P00338; purified LDHA, NADH/diaphorase-resazurin fluorescence; active compounds read low; activity change, % (values are at about 110 or 230 µM); 480,000 compounds, 0.15% hits; in the data active means activity change below about -30%; inconclusive means mostly about -25% to -30%
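Resorufin fluorescence (ex540/em590), read at 0 and 20 min after diaphorase/resazurin addition, reports the NADH left after a 5 min room-temperature reaction of 2 nM human LDH5 with 0.06 mM NADH and 0.2 mM pyruvate.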
VP16 counter = Gal4-VP16 reporter inhibition counter-screen | AID 2546 | Drosophila S2 Gal4-VP16 UAS-luciferase, luminescence, 20 h | Potency, µM (highest dose often 53.6 µM), actives largely listed as inhibitors | 310,000 compounds, 3.5% hits;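 further: Gal4-VP16 expression switched on by copper sulfate through the metallothionein promoter; nearly all actives have a fitted effect of over 50% in size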
DT40 TDP1 no CPT = qHTS for Inhibitors of human tyrosyl-DNA phosphodiesterase 1 (TDP1): qHTS in cells in absence of CPT; DT40 Tdp1-/- hTDP1 cells, no CPT, ATP luminescence, 48 h; Potency, µM (highest dose often 46.2 µM), most hits filed as inhibitors; 420,000 compounds, 15% hits; AID 686978, 2013; further: nearly all actives have a fitted effect of over 55% in size
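Seeded 400 DT40-hTDP1 cells/well (vehicle DMSO, no 20 nM CPT); pinned compounds; ≥48 hr at 37 °C; CellTiter-Glo luminescence as viability measure.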
IL-1B inflam inh = inflammasome signaling inhibition, IL-1 beta readout; THP-1 LPS/ATP IL-1B secretion, AlphaLISA, 16 h; active compounds read low; activity change, % at 57.5 µM; 360,000 compounds, 4.7% hits; in the data active means activity change below about -50%; inconclusive means mostly about -30% to -49%
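THP-1 cells pretreated 1 hr with compounds (up to 57.5 uM final), then stimulated with LPS (250 ng/mL final) plus ATP (1.25 mM final); secreted IL-1B measured by AlphaLISA after 16 hr, decreased signal indicating inhibition.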
Each line names hits and unclear results; the compound was inactive in the other large screens. Unless noted, the call rests on the fitted dose curve; in most records, active means well fitted curve in the direction sought with a large enough effect; inconclusive means small, poorly fitted or top-dose-only effect, or another doubt; inactive means no such curve, though single readings can be large; an effect the other way counts as inactive or inconclusive.

CCCCNS(=O)(=O)c1ccc(S(=O)(=O)NCc2ccncc2)cc1	DT40 TDP1 CPT 4.1µM, RORg inh inconclusive, VP16 counter inconclusive, DT40 TDP1 no CPT 7.3µM, IL-1B inflam inh inconclusive
N#CC(C#N)=c1ccc2c(c1)N1C3=C(CCCC3)CC3CCCCC31N=2 (stereo not drawn)	DT40 TDP1 CPT inconclusive, DT40 TDP1 no CPT inconclusive, IL-1B inflam inh -117
N#Cc1ccccc1CNc1cccc(Cl)c1	none (no result: DT40 TDP1 CPT, RORg inh, VP16 counter, DT40 TDP1 no CPT, IL-1B inflam inh)
CCn1nnc(NC(=O)COc2ccc(Cl)cc2Cl)n1	none (no result: DT40 TDP1 CPT, RORg inh, VP16 counter, DT40 TDP1 no CPT, IL-1B inflam inh)
O=C(c1cccs1)N1C[C@@H](n2cc(-c3ccc(F)cc3)nn2)[C@H](O)C[C@@H]1c1ccccc1	DT40 TDP1 CPT 15µM, DT40 TDP1 no CPT 21µM (no result: RORg inh, VP16 counter)
N#C/C(=C/c1ccc(SC(F)(F)F)cc1)C(=O)NC1CC1	none (no result: DT40 TDP1 CPT, RORg inh, VP16 counter, DT40 TDP1 no CPT, IL-1B inflam inh)
CCOc1ccc(NC(=O)C2C(c3ccccc3)C2(Cl)Cl)cc1 (stereo not drawn)	DT40 TDP1 CPT inconclusive, DT40 TDP1 no CPT 23µM
CCOC(=O)c1cnc(SCC(=O)Nc2cc(C(F)(F)F)ccc2N2CCOCC2)nc1N	none
C/C(=N/n1c(C)csc1=NC(C)C)c1ccccc1	none (no result: DT40 TDP1 CPT, RORg inh, VP16 counter, DT40 TDP1 no CPT, IL-1B inflam inh)
CCOc1ccc(S(=O)(=O)N2CCCCC2)cc1NC(=O)C1CCCC1	DT40 TDP1 no CPT inconclusive (no result: RORg inh, VP16 counter)
COCCn1c(SCC(=O)Nc2nnc(C)s2)nnc1-c1cc2ccccc2cc1O	none
COc1ccc(C2C(C(C)=O)=C(O)C(=O)N2c2cccc(OC)c2)cc1 (stereo not drawn)	none (no result: DT40 TDP1 CPT, RORg inh, VP16 counter, DT40 TDP1 no CPT, IL-1B inflam inh)
O=C(/C=C/c1cccs1)Nc1scc(-c2ccccc2)c1C(=O)O	RORg inh 10µM, VP16 counter 12.6µM
O=C(Nc1ccc(C23CC4CC(CC(C4)C2)C3)cc1)c1cccc[n+]1[O-]	none (no result: DT40 TDP1 CPT, RORg inh, VP16 counter, DT40 TDP1 no CPT, IL-1B inflam inh)
O=C(NCCc1ccccc1)C1CCCN(c2ccc3nnc(C(F)(F)F)n3n2)C1 (stereo not drawn)	none (no result: DT40 TDP1 CPT, RORg inh, VP16 counter, DT40 TDP1 no CPT, IL-1B inflam inh)
COc1ccc(-c2cc(C)no2)cc1S(=O)(=O)NCCCN1CCN(c2ccccc2)CC1	DT40 TDP1 CPT inconclusive, DT40 TDP1 no CPT 23.1µM
CN(C)S(=O)(=O)N1CCC(Oc2ccc(C(=O)N3CCCCCC3)cc2)CC1	DT40 TDP1 CPT 23µM, DT40 TDP1 no CPT 13µM (no result: RORg inh, VP16 counter)
COc1cccc(C2C=C(c3ccc(C)c(C)c3)Nc3nnnn32)c1OC (stereo not drawn)	DT40 TDP1 CPT 5.17µM, DT40 TDP1 no CPT 3.66µM (no result: RORg inh, VP16 counter, IL-1B inflam inh)
CCN(CC)S(=O)(=O)c1ccc(-c2nnc3sc4cccc(C)c4n23)cc1	DT40 TDP1 CPT 23.1µM, RORg inh 2.24µM, DT40 TDP1 no CPT inconclusive
CCn1c(=S)sc2c(=O)n(CC(=O)NC(C)CCc3ccccc3)c(C)nc21 (stereo not drawn)	DT40 TDP1 CPT inconclusive, DT40 TDP1 no CPT 29.1µM
Cc1c(N=c2scc(-c3ccccc3)n2CCO)c(=O)n(-c2ccccc2)n1C	DT40 TDP1 no CPT inconclusive
CCC(C)NCCOCCOc1ccc(Cl)cc1Br (stereo not drawn)	DT40 TDP1 CPT inconclusive, DT40 TDP1 no CPT inconclusive, IL-1B inflam inh -79.9
N#Cc1cccc(OCc2cccc3cccnc23)c1	none (no result: DT40 TDP1 CPT, RORg inh, VP16 counter, DT40 TDP1 no CPT, IL-1B inflam inh)
O=c1cc(-c2ccc(O)c(O)c2)oc2c1ccc1ccccc12	DT40 TDP1 CPT 16.4µM, DT40 TDP1 no CPT 25.9µM (no result: RORg inh, VP16 counter)
O=C(CN1CCN(Cc2ccc(Cl)cc2)C1=O)NCCCN1CCN(c2ccc(F)cc2)CC1	DT40 TDP1 CPT 8.91µM, RORg inh inconclusive, VP16 counter inconclusive, DT40 TDP1 no CPT 10µM, IL-1B inflam inh -69.8
CC(C)c1ccc(CN(C(=O)Cc2c[nH]c3ccccc23)C2CC2)cc1	none (no result: DT40 TDP1 CPT, RORg inh, VP16 counter, DT40 TDP1 no CPT, IL-1B inflam inh)
COc1cc(OC)c(C2Nc3ccccc3NC3=C2C(=O)CC(C)(C)C3)cc1OC (stereo not drawn)	none
O=C1C2=C(Nc3ccccc3SC2c2ccc(O)cc2)c2ccccc21 (stereo not drawn)	none (no result: DT40 TDP1 CPT, RORg inh, VP16 counter, DT40 TDP1 no CPT, IL-1B inflam inh)
COCCNC(=O)/C(C#N)=C/c1cccc(NC(=O)c2ccccc2Cl)c1	DT40 TDP1 CPT inconclusive, DT40 TDP1 no CPT inconclusive
COc1cc(-c2nnc(COc3ccc4cc(Br)ccc4c3)o2)cc(OC)c1OC	DT40 TDP1 CPT 23.1µM, DT40 TDP1 no CPT 20.6µM
COc1cccc(CN(C)C(=O)c2cc(COc3ccc4ncccc4c3)on2)c1	DT40 TDP1 CPT 3.26µM, RORg inh inconclusive, VP16 counter 6.31µM, DT40 TDP1 no CPT 2.91µM

Bioassay records (PubChem)
